# Screens as filed in PubChem BioAssay.
# Shown are actives, neighbours in structure and some others; about 4.7% of the full set was active somewhere.
# TRHR agonist – TRH receptor (human) agonism. P34981. TRHR cells, calcium flux fluo-8, FDSS agonist mode. activation, % at 2 µM. actives 0.18% (n = 360,000). AID 493084; also: 0% is about no effect
# Target sequence (P34981 whole entry, looked up): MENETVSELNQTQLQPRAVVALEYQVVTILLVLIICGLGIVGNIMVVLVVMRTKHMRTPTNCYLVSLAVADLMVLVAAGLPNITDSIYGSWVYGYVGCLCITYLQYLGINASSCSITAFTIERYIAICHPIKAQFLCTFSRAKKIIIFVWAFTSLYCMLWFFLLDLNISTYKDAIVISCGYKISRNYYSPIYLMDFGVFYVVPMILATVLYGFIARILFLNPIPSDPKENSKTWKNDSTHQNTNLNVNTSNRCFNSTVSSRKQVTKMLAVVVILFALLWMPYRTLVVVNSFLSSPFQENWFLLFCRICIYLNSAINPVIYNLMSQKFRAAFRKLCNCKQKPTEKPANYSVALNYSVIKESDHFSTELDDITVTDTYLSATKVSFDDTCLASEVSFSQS
#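 Agonist-mode FDSS calcium read (Ex 480/Em 530, 1 s cycles) in 1536-well TRHR cells with fluo-8 dye, after 10-cycle baseline and 23 nL compound addition; TRH at EC20 (10 nM final) added afterwards for the enhancer phase.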
# D1 ag – activates the human D1 dopamine receptor; P21728; HEK293 T-REx D1 cells, calcium flux, agonist mode; activation, % at 2 µM; actives 1% (n = 360,000); also: 0% is about no effect
#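 Agonism was scored from calcium flux recorded over 180 s (1 read/s) after pintool compound addition, following a 10-cycle baseline. Cells were inducible force-coupled HEK293 TREx D1, plated overnight at 30 C and loaded with no-wash calcium dye.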
# D1 PAM – human D1 dopamine receptor positive modulation | P21728 | HEK293 TREx D1 cells, calcium flux, dopamine EC20 potentiation | actives 0.036% (n = 360,000) | potentiation, % at 10 µM | AID 504651; in the data active = potentiation above about 30%; also: 0% is about no effect
# D1 antagonist – antagonists of human D1 dopamine receptor. HEK293 TREx D1 cells, calcium flux, dopamine EC80; stronger effect = lower value. activity change, negative = inhibition, % at 10 µM. actives 3.2% (n = 360,000); in the data active = activity change below about -30%; also: % is scaled to controls: 0 for no effect and ±100 for the full control effect
#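 Compound effects on dopamine-evoked calcium signalling were measured in tetracycline-induced HEK293 Trex D1 cells. Dopamine at EC80 followed a 180 s compound pre-read, and fluorescence was tracked kinetically for 180 s more.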
# TRHR enhancer – allosterically enhances the human TRH receptor; P34981; TRHR cells, fluo-8 calcium fluorescence, EC20 TRH enhancement; AID 493056; actives 0.66% (n = 360,000); enhancement, % at 2 µM; in the data active = enhancement above about 30%; also: 0% is about no effect
#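 Enhancer read-out: after compound pinning and an initial kinetic agonist-mode read, an EC20 of TRH (10 nM final) was injected and fluo-8 calcium signal (Ex 480/Em 530) followed at 1 s/cycle for 100 cycles in TRHR-expressing cells.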
# Numbers without * were called inactive; . = not tested or not shown; ! = not active in a repeat. Rule as the data show it, unless noted: active = activation above about 30%; inactive = the rest.
SMILES,TRHR agonist,D1 ag,D1 PAM,D1 antagonist,TRHR enhancer
CC(=O)c1ccc(OCCCC(=O)Nc2ccc(C)c(S(=O)(=O)N3CCCCC3)c2)cc1,2,20,-5,-36*,4
COc1ccccc1/C=C/C(=O)/C=C/c1ccccc1O,-1,4,-5,-34*,-12
Cc1c(Cl)cccc1NC(=O)c1ncn(-c2ccccc2)n1,0,1,0,8,-5
Cc1cc(Cl)cc(C)c1OCCOCCNCc1ccccc1,1,31*,-6,-5,-7
COC(=O)C1=C(C)NC(C)=C(C(=O)OCCN(C)Cc2ccccc2)C1c1cccc([N+](=O)[O-])c1 (stereo not drawn),-1,0,-5,-35*,-1
O=C(CC(=O)N/N=C/c1c(F)cccc1Cl)NCc1ccccc1,1,0,-4,-81*,-3
CC(=O)Cc1nsc(NC(=O)c2ccc(-c3ccc(Cl)cc3Cl)o2)n1,0,4,-9,-31*,4
CCCSc1oc(-c2ccco2)nc1S(=O)(=O)c1ccc(C)cc1,0,3,-7,0,-6
CCOc1ccccc1OCCCOc1ccc(C)cc1Br,0,3,3,5,2
Cc1cc(C)c2oc(-c3ccc(C)c(NC(=O)/C=C/c4ccco4)c3)nc2c1,0,0,-2,-7,0
Cc1cccc(NC(=O)CCCCCN2C(=O)c3ccccc3C2=O)n1,-1,5,-3,-10,-2
O=C(CN1C(=O)S/C(=C/c2ccccn2)C1=O)N1CCOCC1,2,3,3,-1,3
CCOC(=O)c1[nH]c(C)c(CCC(=O)N2CCN(c3cc(C)ccc3C)CC2)c1C,-1,0,-1,-3,-4
Cc1ccc(CNC(=O)C2CCN(C(=O)c3cccc(Cl)c3)CC2)cc1,-1,7,16,-57*,-2
Cc1ccc(NC(=O)C(NC2CCCc3ccccc32)c2ccccc2)cc1Cl (stereo not drawn),0,9,7,-23,32*
O=C(CN1CCN(C(=O)C2CCCO2)CC1)Nc1ccc(Cl)cc1 (stereo not drawn),0,-1,4,-30*,-3
CN(C)S(=O)(=O)N1CCC(Oc2ccc(C(=O)N3CCCCCCC3)cc2)CC1,0,23,-8,-35*,13
CC(C)(c1ccccc1)c1ccc(OCC(O)CN2CCCC2)cc1 (stereo not drawn),3,25,-7,-24,2
O=C(Nc1ccc(F)c(Cl)c1)C1CC(=O)N(Cc2ccco2)C1 (stereo not drawn),0,2,10,-43*,5
CCc1ccccc1NC(=O)C1=CC(c2ccc(OC)c(OC)c2)=NS(=O)(=O)N1C,0,35*!,-2,-12,3
O=C(Nc1nc2c(s1)CN(Cc1ccccc1)CC2)c1cccc(S(=O)(=O)N2CCc3ccccc32)c1,46*,73*,-10,-3,-5
COc1ccc(S(=O)(=O)c2nnn(-c3ccc(C(C)C)cc3)c2C)cc1,0,9,-4,-16,-1
CCN(CC)c1ccc(-c2nc(-c3ccco3)no2)cc1[N+](=O)[O-],0,4,4,-10,-4
CCc1nc2ccccc2n2c(-c3ccc(C)cc3)c3c(=O)n(C)c(=O)n(C)c3c12,0,2,-1,-17,-4
Cc1cccc(Nc2nc(-c3c(C)nc4ccccn34)cs2)c1,-1,8,-2,-46*,5
SMILES,TRHR agonist,D1 ag,D1 PAM,D1 antagonist,TRHR enhancer
O=C(Cc1ccc(Cl)cc1)Nc1ccc(N2CCCC2)cc1,-1,1,-7,3,4
Nc1nn(-c2ccccc2)nc1C(=O)OCc1ccccc1Br,2,1,-2,2,-2
CCOc1ccc(-c2cn3nc(CC(C)C)sc3n2)cc1,0,0,-3,9,-3
O=C(CCSc1ccccc1)Nc1ccc(OCc2ccccc2)cc1,2,5,-10,-30*,-8
CCn1c(=N)n(CC(=O)c2ccc(Br)s2)c2ccccc21,0,10,-1,9,-14
COc1ccccc1CCN1COc2c(cc3c(C)c(C)c(=O)oc3c2C)C1,-2,8,0,-31*,1
O=C(Cc1nc2ccccc2[nH]1)N/N=C/c1ccccc1,1,3,-2,9,-3
COc1ccc(OC)c(CNC(=O)CCc2c(C)nc3c(c2C)c(=O)n(C)c(=O)n3C)c1,0,-1,4,0,-1
Cc1ccc(-n2nnc3c(=O)n(CC(=O)NCc4ccccc4)cnc32)cc1,0,-1,-3,-8,-4
CCOc1ccc(-c2cc(CCCC(=O)NCCc3ccc(Cl)cc3)no2)cc1,0,11,0,-23,-5
Cc1ccc(Cl)cc1NC(=O)Cn1cc(S(=O)(=O)Cc2ccccc2Cl)c2ccccc21,1,4,2,-2,-4
O=[N+]([O-])c1cccc(-c2csc(N/N=C/c3cccc(O)c3)n2)c1,1,2,-12,-43*,-1
CS(=O)(=O)c1ccc(Cl)c(C(=O)NC2CCSc3ccccc32)c1 (stereo not drawn),0,1,-9,-45*,-1
OC(CC#CCN1CCCC1)(c1ccccc1)c1ccccc1,1,1,-6,9,-3
O=C(CN1CCN(c2ccc([N+](=O)[O-])cc2)CC1)Nc1ccccn1,0,16,-8,-14,0
CC(Nc1nc(N2CCNCC2)nc2ccccc12)c1ccccc1 (stereo not drawn),0,3,-11,-54*,-6
Cc1c(C(=O)N2CCC(C(=O)Nc3ccc(F)cc3)CC2)sc2nc[nH]c(=O)c12,0,2,-4,10,1
O=C(CCc1ccccc1)NCCC1=CCCCC1,0,2,14,-33*,7
CCc1cccc(C)c1NC(=O)C1CCN(S(=O)(=O)c2c(C)noc2/C=C/c2c(C)cc(C)cc2C)CC1,1,3,2,10,1
CCOc1ccc(-n2c(C)cc(/C=N/Nc3nc(C)cc(=O)[nH]3)c2C)cc1,-1,3,-4,-35*,3
COc1ccccc1NC(=O)c1cnc(SCC(=O)N2CCOCC2)n(C)c1=O,0,-3,-2,.,-4
S=C(NCCCN1CCOCC1)N1CCN(c2ccccc2)CC1,1,5,11,-4,-1
COc1ccc(/C=C/C(=O)Nc2ccc(C)cc2)cc1,-1,1,-2,-65*,-6
CCOC(=O)c1ccccc1NC(=O)Cn1cc(C(=O)c2cccc(OC)c2)c(=O)c2ccc(C)nc21,0,1,-3,11,0
CCC(C)c1ccccc1OCCOCCN1CCCC1 (stereo not drawn),0,10,-18,-30*,-4
Cc1ccc(Sc2ccc(N3CCCC(C(=O)Nc4ccc(F)cc4)C3)nn2)cc1 (stereo not drawn),0,-1,1,-6,-2
